# PDI turbidity = inhibitors of human PDI, primary screen, biochemical, turbidity, single point, plate reader | Protein disulfide-isomerase (Homo sapiens), P07237 | PDI insulin aggregation turbidity, A650, 90 min | inhibition, % at 10 µM | 350,000 tested, 0.052% active | AID 588391, 2011;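 active means mean inhibition across replicates of 30% or more, whatever share of single replicates reach that level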
# PglD inh = C. jejuni PglD acetyltransferase inhibitors, primary screen, biochemical, DTNB colorimetric, single point; inhibition, % at 12.5 µM; UDP-N-acetylbacillosamine N-acetyltransferase PglD (Campylobacter jejuni); AID 602405, 2012; 360,000 tested, 0.098% active; purified PglD enzyme, DTNB colorimetric CoA detection; in the data active means inhibition above about 16%, passing the limit was not always enough
# NRP1-CendR mod = modulators of CendR peptide binding to NRP-1, primary screen, biochemical, fluorescence polarization, uHTS. FAM-RPARPAR peptide binding to NRP-1. Neuropilin-1 (Homo sapiens), O14786. inhibition, % at 25 µM. 360,000 tested, 0.85% active;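 active means inhibition or corrected inhibition above about 18%, plus a signal ratio from 0.5 to 1.5, limit read from the data, passing the limit was not always enough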
# ERp5 block = inhibitors of ERp5-driven insulin aggregation, primary screen, biochemical, turbidity, absorbance 650 nm, single point; 90 min; inhibition, % at 9.99 µM; 350,000 tested, 0.05% active; AID 651711, 2012;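 active means mean replicate inhibition above about 25%, with every replicate also reaching it, limit read from the data, passing the limit was not always enough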
# Target sequence (Q15084 whole entry, looked up): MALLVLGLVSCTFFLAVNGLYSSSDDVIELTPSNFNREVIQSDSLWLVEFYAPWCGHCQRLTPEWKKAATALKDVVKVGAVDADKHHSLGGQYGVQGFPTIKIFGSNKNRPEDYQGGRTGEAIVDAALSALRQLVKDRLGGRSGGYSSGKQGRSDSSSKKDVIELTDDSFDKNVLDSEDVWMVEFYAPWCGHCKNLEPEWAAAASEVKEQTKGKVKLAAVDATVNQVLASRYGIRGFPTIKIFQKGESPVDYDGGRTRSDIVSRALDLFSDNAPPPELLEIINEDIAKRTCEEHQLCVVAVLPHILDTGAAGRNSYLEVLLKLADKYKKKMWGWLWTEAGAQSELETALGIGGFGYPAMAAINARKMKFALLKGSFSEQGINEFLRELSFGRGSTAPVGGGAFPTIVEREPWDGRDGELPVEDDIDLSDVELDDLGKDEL
# ARNT-TACC3 inh = disruptors of ARNT/TACC3 protein interaction, primary screen, biochemical, AlphaScreen, single concentration | 390,000 tested, 0.66% active | AlphaScreen His-ARNT PAS-B/GST-TACC3 binding, luminescence; TACC3 fragment carries E629A point mutation | inhibition, % at 9.99 µM | AID 623870, 2012;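 active means mean inhibition of replicates at least 50% and at least half of replicates each reaching 50%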;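 further: 0% = complete ARNT plus TACC3 wells and 100% = ARNT alone without TACC3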
# ALR H2O2 inh = inhibitors of human ALR sulfhydryl oxidase, primary screen, biochemical, H2O2 detection, HRP-luminol luminescence, single point | inhibition, % (test concentration not listed) | purified ALR, DTT oxidation | 290,000 tested, 3.8% active | FAD-linked sulfhydryl oxidase ALR (Homo sapiens), P55789 | AID 485317, 2010;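 active means mean replicate inhibition above about 79%, with every replicate also reaching it, limit read from the data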
# Target sequence (P55789 whole entry, looked up): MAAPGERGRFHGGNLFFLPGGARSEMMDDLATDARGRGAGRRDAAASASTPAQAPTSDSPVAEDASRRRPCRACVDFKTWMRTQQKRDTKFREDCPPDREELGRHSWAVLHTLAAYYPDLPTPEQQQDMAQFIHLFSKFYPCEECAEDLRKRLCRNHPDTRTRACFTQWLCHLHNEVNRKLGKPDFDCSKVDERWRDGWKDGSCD
# * hit, by the source's call; nt = no result given. The entries come from a sample that favours hits as a whole.
SMILES,PDI turbidity,PglD inh,NRP1-CendR mod,ERp5 block,ARNT-TACC3 inh,ALR H2O2 inh
Cc1ccc(Cn2ccsc2=NC(=O)CCl)cc1,1.1,nt,-10.1,-3.8,-7.7,97.0*
Cc1noc(C)c1NC(=O)Nc1ccc2c(c1)C(=O)N([C@@H](C)CO)C[C@@H](C)[C@@H](CN(C)S(=O)(=O)c1ccc(F)cc1)OCCCC[C@H](C)O2,nt,-1.2,nt,0.1,-1.1,nt
O=S(=O)(c1ccccc1F)N1CCCCN2[C@@H](CO)[C@@H](c3ccc(-c4cccnc4)cc3)[C@@H]2C1,nt,-6.5,nt,-2.6,8.0,nt
C[C@@H]1CN([C@@H](C)CO)C(=O)c2cc(NC(=O)NC3CCCCC3)ccc2O[C@H]1CN(C)S(C)(=O)=O,nt,3.6,nt,0.7,-10.3,nt
Cc1ccc(NC(=O)CN(C)C(=O)COC(=O)c2ccc(NC(=O)CC#N)cc2)cc1,-11.4,-7.1,-14.3,-0.8,8.8,89.7*
CC(=O)N[C@@H]1CC[C@@H](CC(=O)NCC2CCCCC2)O[C@H]1CO,nt,1.5,nt,-7.1,-10.7,nt
O=C(CNS(=O)(=O)c1ccccc1F)Nc1ccc(N2CCOCC2)cc1,-3.0,1.3,-11.3,nt,-2.7,94.4*
COc1ccc2c(c1)Sc1ccccc1N2CCN(C)C,13.6,7.5,8.4,nt,-24.3,98.2*
O=C(C1CCOCC1)N1CC(=O)N2[C@@H](CO)[C@H](c3ccc(C#CC4CCCC4)cc3)[C@@H]2C1,nt,nt,nt,4.2,nt,nt
CCOc1cc(/C=C2\C(=O)NN(c3ccccc3)C2=O)cc([N+](=O)[O-])c1O,0.8,nt,6.4,-5.6,9.1,95.4*
COc1ccc(/C=N/NC(=O)c2cc(C(C)(C)C)[nH]n2)cc1COc1ccc(F)cc1F,9.1,1.5,39.1*,-5.3,-0.3,-6.3
CN(C)C(=O)c1cccc(-c2ccc([C@H]3[C@H]4CN(C(=O)C5CCCC5)CC(=O)N4[C@H]3CO)cc2)c1,nt,nt,nt,2.6,nt,nt
COc1ccc(Cl)cc1NC(=O)CCc1nc(-c2ccccc2F)no1,-3.1,1.4,46.2*,-1.4,-7.8,nt
O=C(C[C@H]1CC[C@H]2[C@@H](COC[C@H](O)CN2CCC(F)(F)F)O1)NCc1ccc(Oc2ccccc2)cc1,nt,-2.8,nt,nt,-6.1,nt
Cc1cc(C)nc(NCC(O)CNc2ccccc2C)n1 (stereo unspecified),-14.8,nt,5.5,nt,0.3,98.4*
CC=Cc1ccc2n(c1=O)C[C@H]1[C@H](CO)[C@@H](C(=O)Nc3ccc(-c4ccccc4)cc3)N(C(=O)CC)[C@@H]21 (mixture of isomers),nt,1.6,nt,-1.1,-2.0,nt
Cc1ccc(S(=O)(=O)Nc2ccc3c(c2)CC(=O)N([C@@H](C)CO)C[C@H](C)[C@H](CN(C)S(=O)(=O)c2ccccc2)O3)cc1,nt,-3.7,nt,nt,-1.0,nt
Cc1cc(=S)nc(-c2ccccn2)[nH]1,9.9,nt,4.6,nt,59.1*,13.3
CCOc1ccc(Nc2ncnc(N)n2)cc1,1.8,0.4,-0.4,1.7,2.0,-2.4
O=C(N[C@@H]1CC[C@@H](CCn2cc(C3CCCC3)nn2)O[C@H]1CO)c1cccnc1,nt,nt,nt,4.8,nt,nt
COC(=O)[C@@H]1[C@@H](CO)[C@@H]2Cn3c(ccc(/C=C/c4ccccc4)c3=O)[C@@H]2N1C(=O)CC1CC1,nt,2.8,nt,nt,nt,nt
CNC[C@@H]1Oc2ccc(NC(=O)Cc3cn(C)c4ccccc34)cc2CC(=O)N([C@@H](C)CO)C[C@H]1C,nt,0.3,nt,-2.6,1.0,nt
COc1ccc(OCCNC(=O)Nc2cc(F)c(F)cc2Cl)cc1,2.2,3.9,6.1,-3.1,-1.2,-6.5
C[C@H]1CN([C@@H](C)CO)C(=O)c2cc(NC(=O)Nc3ccc(C(F)(F)F)cc3)ccc2O[C@@H]1CN(C)Cc1ccc2c(c1)OCO2,nt,-1.1,nt,-1.0,1.8,nt
COC(=O)c1c(C)[nH]c(C(=O)N2CCN(c3ccc(OC)cc3)CC2)c1C,nt,nt,nt,-3.1,nt,95.6*
SMILES,PDI turbidity,PglD inh,NRP1-CendR mod,ERp5 block,ARNT-TACC3 inh,ALR H2O2 inh
COc1ccc(-c2c(-c3ccc(O)cc3O)n[nH]c2C)cc1OC,14.7,-0.6,7.1,nt,16.3,88.4*
CCc1ccc2cccc3c2c1N=CN3C,2.6,-5.9,11.1,3.6,35.6,99.6*
Cc1c(NC(=S)N/N=C/c2cc([N+](=O)[O-])ccc2O)c(=O)n(-c2ccccc2)n1C,-5.2,-2.8,16.2,0.0,69.6*,63.1
CCCCOc1ccc(-c2nc(=S)[nH][nH]2)cc1,1.5,-3.0,0.2,nt,-1.9,98.8*
O=C(COc1ccccc1)Nc1nnc(-c2ccccc2)o1,11.1,1.7,-8.5,0.7,93.2*,92.7*
CC(=Nc1ccccc1)C1=C(O)C(Cc2ccccc2)NC1=O (stereo unspecified),5.4,nt,-3.2,-4.3,-3.4,nt
Cc1nnc(SCC(=O)NNC(=O)CC#N)[nH]c1=O,0.3,nt,-6.3,-4.1,47.7*,-5.2
COc1cccc(S(=O)(=O)N[C@@H]2CC[C@H](CC(=O)NCc3ccc(F)cc3)O[C@@H]2CO)c1,nt,2.4,nt,-3.3,-10.5,nt
O=C(Nc1ccc2c(c1)[C@@H]1C[C@@H](CC(=O)N3CCOCC3)O[C@@H](CO)[C@@H]1O2)Nc1ccccc1F,nt,3.5,nt,2.3,-3.8,nt
CCOc1cc(CNn2cn[nH]c2=S)cc(Cl)c1OCc1ccccc1F,1.9,6.2,-6.8,1.5,0.3,90.4*
C=CCC(C#Cc1ccc(C)cc1)N(CC)CC (stereo unspecified),-6.2,-3.6,28.7*,nt,-5.5,-2.4
C[C@H]1CCCCO[C@H](CN(C)C)[C@@H](C)CN([C@@H](C)CO)C(=O)c2cc(N(C)C)ccc2O1,nt,2.4,nt,0.9,-10.1,nt
CCCCCCCCCCCCN1[C@@H](CC(=O)O)c2cc(F)ccc2S1(=O)=O,-1.6,-4.8,-57.0,-6.3,nt,97.6*
COc1cc(/C=C2/C(=O)CNC2=O)ccc1O,13.0,nt,-23.2,nt,nt,99.0*
CCCCNC(=O)CS(=O)Cc1nc(-c2cccs2)oc1C (stereo unspecified),nt,8.1,0.9,-2.5,nt,98.0*
Cc1cc(C(=O)Nc2cccc3c2O[C@@H](CN(C)Cc2ccncc2)[C@H](C)CN([C@H](C)CO)C3=O)n(C)n1,nt,-152.2,nt,0.8,-4.4,nt
C/C=C/c1cnc2c(c1)C(=O)N([C@@H](C)CO)C[C@@H](C)[C@H](CN(C)S(=O)(=O)c1cccs1)O2,nt,nt,nt,-1.3,nt,nt
Oc1ccc(C2CNCc3sccc32)cc1O (stereo unspecified),-3.1,-3.0,3.9,1.7,1.5,97.7*

# Screening results from PubChem.
